Measured values as given in PubChem BioAssay (Tox21).
Where “and” joins values, the source holds several entries; their conditions need not be identical. Identical values can stand only once. Records with an inconclusive call do not appear. Calls of active or inactive are those of the source. Unless noted, calls come from the whole dose curve; as a rule, active = well fitted curve in the direction sought with a large enough effect in the repeat runs; inconclusive = weak or mixed curves; inactive = no such curve, though single readings can be large; an effect the other way counts as inactive or inconclusive.

Assays:
[1] = qHTS assay for small molecule agonists of the p53 signaling pathway - cell viability (AID 651633; calls by dose curve;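 note: p53RE-bla HCT reporter cells with a stable beta-lactamase p53 reporter; nearly all actives have a fitted effect of over 30% in size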); settings: p53RE-bla HCT-116 viability, ATP luminescence, 16 h; series mostly up to 83.3 µM
Outline: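 p53RE-bla cells, seeded at 4,000 per well and rested 5 h at 37 C/5% CO2, received compounds in DMSO for 16 h at 37 C. CellTiter-Glo was then added, and luminescence was read after 30 min at room temperature to gauge cytotoxicity.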

[2] = qHTS assay for small molecules that induce genotoxicity in human embryonic kidney cells expressing luciferase-tagged ATAD5 - cell viability (AID 651634; calls by dose curve; note: nearly all actives have a fitted effect of over 25% in size; note: potency is the fitted concentration of half-maximal effect); settings: HEK293T ATAD5-luc cells viability, CellTiter-Fluor, 15.5 h; series mostly up to 83.3 µM
Outline: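 Cytotoxicity counterscreen in HEK293T cells bearing an ATAD5-luciferase reporter: live-cell protease activity measured by CellTiter-Fluor fluorescence after 15.5 hr compound exposure.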

[3] = qHTS assay to test for compound auto fluorescence at 590 nm (red) in HepG2 cells (AID 720674); settings: HepG2 autofluorescence, red 540/590 nm, 1 h; series mostly up to 91.3 µM
Outline: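 Rose Bengal sodium served as the red fluorophore standard. HepG2 monolayers (overnight attachment, MEM with 10% FBS) were exposed to test compounds for 1 hr at 37 C and read at Ex 540/Em 590 nm.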

[4] = qHTS assay to test for compound auto fluorescence at 535 nm (green) in HepG2 cells (AID 720675); settings: green autofluorescence 485/535 nm, 1 h; series mostly up to 91.3 µM
[5] = qHTS assay to test for compound auto fluorescence at 460 nm (blue) in HEK293 cells (AID 720678); settings: blue autofluorescence 405/460 nm; series mostly up to 91.3 µM
Outline: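 HEK293 cells (2,000/well, medium with 10% dialyzed FBS) attached 4-5 hr, then exposed to compound overnight at 37C, 5% CO2. Blue fluorescence read at 405/460 nm, with triamterene as reference fluorophore.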

[6] = qHTS assay to test for compound auto fluorescence at 590 nm (red) in HEK293 cells (AID 720679); settings: red autofluorescence 540/590 nm; series mostly up to 91.3 µM
Outline: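 HEK293 cells (2,000/well, 10% dialyzed FBS) attached 4-5 hr, then dosed with compound or DMSO and incubated overnight at 37C, 5% CO2. Red fluorescence read at 540/590 nm, Rose Bengal sodium as reference fluorophore.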

[7] = qHTS assay to test for compound auto fluorescence at 535 nm (green) in HEK293 cells (AID 720680); settings: green autofluorescence 485/535 nm; series mostly up to 91.3 µM
[8] = qHTS assay to test for compound auto fluorescence at 535 nm (green) in HEK293 cell free culture (AID 720682); settings: cell-free medium, green autofluorescence 485/535 nm, stronger effect = higher value; series mostly up to 91.3 µM
Outline: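 Intrinsic compound fluorescence is measured in culture medium containing 10% FBS, with excitation at 485 nm and detection at 535 nm, referenced to fluorescein.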

[9] = qHTS assay to test for compound auto fluorescence at 590 nm (red) in HEK293 cell free culture (AID 720683); settings: cell-free medium autofluorescence, Ex540/Em590 red; series mostly up to 91.3 µM
Outline: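 Tox21 10K library compounds were pinned into cell-free DMEM with 10% FBS and fluorescence was read at excitation 540 nm. Activity is expressed as Rose Bengal sodium equivalency.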

[10] = qHTS assay to test for compound auto fluorescence at 590 nm (red) in HepG2 cell free culture (AID 720684); settings: cell-free medium autofluorescence, red 540/590 nm; series mostly up to 91.3 µM
Outline: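 Red fluorescence (540 nm excitation, 590 nm emission) was measured after compound transfer into cell-free MEM supplemented with 10% FBS. Values are equivalencies against Rose Bengal sodium.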

[11] = qHTS assay to test for compound auto fluorescence at 460 nm (blue) in HepG2 cell free culture (AID 720685); settings: Cell-free culture medium, blue autofluorescence 405/460 nm; series mostly up to 91.3 µM
Outline: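 Compound (23 nL) or DMSO pinned into cell-free MEM with 10% FBS; blue fluorescence read at 405/460 nm excitation/emission, expressed as auto-fluorescence equivalency to triamterene.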

[12] = qHTS assay to test for compound auto fluorescence at 535 nm (green) in HepG2 cell free culture (AID 720686); settings: Cell-free medium, green autofluorescence 485/535 nm; series mostly up to 91.3 µM
[13] = qHTS assay to test for compound auto fluorescence at 460 nm (blue) in HepG2 cells (AID 720687); settings: autofluorescence 405/460 nm, 1 h; series mostly up to 91.3 µM
Outline: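 Cells (2,000/well in MEM with 10% FBS) attached overnight at 37 C, then were exposed to compound or DMSO for 1 hr at 37 C, 5% CO2. Fluorescence read at Ex/Em 405/460 nm, expressed as triamterene-equivalent signal.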

[14] = molecular target: Glucocorticoid receptor (Homo sapiens) (UniProt P04150); test: qHTS assay to identify small molecule agonists of the glucocorticoid receptor (GR) signaling pathway (AID 720691; active = well fitted activation curve with a large enough effect in the signal ratio in the repeat runs, not every such curve was filed as active; the % refers to the signal ratio); settings: GR-bla HeLa, beta-lactamase reporter ratio, 18 h; series mostly up to 62.4 µM
Outline: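 Agonist mode in a HeLa line carrying a GRE-controlled beta-lactamase reporter. Compounds act for 18 h at 37 C before a 2 h room-temperature FRET substrate step and fluorescence reading.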

[15] = qHTS assay to test for compound auto fluorescence at 460 nm (blue) in HEK293 cell free culture (AID 720681); settings: cell-free medium, autofluorescence 405/460 nm (blue); series mostly up to 91.3 µM
Outline: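 Test compounds were pinned into cell-free culture medium (DMEM with 10% FBS) and fluorescence was read directly at Ex/Em 405/460 nm. Signals were expressed as fluorescence equivalents of triamterene, with DMSO vehicle as control.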

[16] = qHTS assay for small molecule disruptors of the mitochondrial membrane potential - cell viability (AID 720634; calls by dose curve;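 note: human HepG2 liver cancer cells; nearly all actives have a fitted effect of over 20% in size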); settings: HepG2 viability, ATP luminescence (CellTiter-Glo), 1 h; series mostly up to 83.2 µM
Outline: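 After overnight attachment at 37 C, HepG2 cells received compound or DMSO vehicle for 1 hr. Viability is then taken from ATP-driven luminescence following a 30 min room-temperature CellTiter-Glo step.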

[17] = qHTS assay for small molecule disruptors of the mitochondrial membrane potential (AID 720635); settings: HepG2 mitochondrial membrane potential, Mito-MPS dye ratio; series mostly up to 83.2 µM
Outline: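 HepG2 cells (2,000/well) attached overnight at 37C, then took compound for 1 hr at 37C, 5% CO2. Mito-MPS dye was added for 30 min; fluorescence was read at 490/535 nm (monomers) and 540/590 nm (aggregates).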

[18] = qHTS assay for small molecules that induce genotoxicity in human embryonic kidney cells expressing luciferase-tagged ATAD5 (AID 651632); settings: HEK293T ATAD5-luciferase induction, 16 h; series mostly up to 83.3 µM; note: nearly all actives have a fitted effect of over 15% in size
Outline: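 Increased luciferase signal from ATAD5-tagged reporter cells indicates DNA-damage-driven ATAD5 induction. HEK293T cells are treated for 16 hr at 37C before detection with Amplite.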

[19] = molecular target: Glucocorticoid receptor (Homo sapiens) (UniProt P04150); test: qHTS assay to identify small molecule antagonists of the glucocorticoid receptor (GR) signaling pathway (AID 720692; active = well fitted inhibition curve with a large enough effect in the signal ratio in the repeat runs, not every such curve was filed as active; the % refers to the signal ratio; note: potency is the fitted concentration of half-maximal effect); settings: GR-bla HeLa, beta-lactamase FRET ratio, dexamethasone-stimulated, 18 h; series mostly up to 58.5 µM
Outline: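 Cells plated, rested 4 h at 37 C/5% CO2; compounds in DMSO pin-transferred; dexamethasone added to 5 nM final; 18 h at 37 C; B/G FRET substrate added, 2 h room temperature; fluorescence measured.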

Measured: Potency

Sequence of Glucocorticoid receptor (Homo sapiens) (P04150 whole entry, looked up): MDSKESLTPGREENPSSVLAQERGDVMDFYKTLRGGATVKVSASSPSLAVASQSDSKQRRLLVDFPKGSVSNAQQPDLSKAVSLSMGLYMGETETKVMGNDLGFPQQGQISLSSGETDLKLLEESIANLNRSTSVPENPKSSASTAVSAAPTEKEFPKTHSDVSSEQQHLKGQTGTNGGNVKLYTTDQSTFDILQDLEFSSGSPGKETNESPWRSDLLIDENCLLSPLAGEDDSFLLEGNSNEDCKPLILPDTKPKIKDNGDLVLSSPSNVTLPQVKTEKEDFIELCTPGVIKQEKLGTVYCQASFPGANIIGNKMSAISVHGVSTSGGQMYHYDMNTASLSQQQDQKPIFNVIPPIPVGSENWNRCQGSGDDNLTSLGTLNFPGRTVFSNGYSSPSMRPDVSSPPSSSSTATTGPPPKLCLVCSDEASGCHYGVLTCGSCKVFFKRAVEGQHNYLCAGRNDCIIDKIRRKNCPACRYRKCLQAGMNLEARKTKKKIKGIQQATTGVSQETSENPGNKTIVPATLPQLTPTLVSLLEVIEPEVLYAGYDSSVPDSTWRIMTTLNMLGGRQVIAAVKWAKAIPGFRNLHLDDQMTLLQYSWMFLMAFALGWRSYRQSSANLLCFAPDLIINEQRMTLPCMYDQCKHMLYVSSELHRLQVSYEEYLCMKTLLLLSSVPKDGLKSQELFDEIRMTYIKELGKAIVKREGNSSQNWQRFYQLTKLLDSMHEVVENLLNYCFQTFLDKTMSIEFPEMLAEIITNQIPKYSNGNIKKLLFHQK

COC(=O)C(C)N(C(=O)Cc1ccccc1)c1c(C)cccc1C (configuration not stated)
not listed: [15] | [16] | [17] | [18] | [19]
inactive: all other assays above

CC(C)(C)C(O)C(Oc1ccc(Cl)cc1)n1cncn1 (configuration not stated)
not listed: [1] | [2] | [3] | [14] | [16] | [17] | [18] | [19]
inactive: all other assays above

CCc1ccc(C(=O)NN(C(=O)c2cc(C)cc(C)c2)C(C)(C)C)cc1
active: [2] 486 nM
not listed: [1] | [16] | [17] | [18] | [19]
inactive: all other assays above

C=CCN1CC[C@]23c4c5ccc(O)c4O[C@H]2C(=O)CC[C@@]3(O)[C@H]1C5
not listed: [1] | [2] | [3] | [14] | [18] | [19]
inactive: all other assays above

COC(C)(C)CCC[C@H](C)C/C=C/C(C)=C/C(=O)OC(C)C
not listed: [1] | [2] | [14] | [16] | [17] | [19]
inactive: all other assays above

O=[N+]([O-])c1ccc(F)c([N+](=O)[O-])c1
active: [2] 10.6 µM and 27.6 µM
not listed: [3] | [14] | [16] | [17] | [18] | [19]
inactive: all other assays above

ClCCCCBr
not listed: [3] | [17] | [18] | [19]
inactive: all other assays above

Clc1cc(Cl)c(Cl)c(Cl)c1
not listed: [1] | [13] | [17] | [18] | [19]
inactive: all other assays above

COc1nn(C(=O)NS(=O)(=O)c2ccccc2OC(F)(F)F)c(=O)n1C
not listed: [18]
inactive: all other assays above

CC(C)O.CC(C)O.OCCN(CCO)CCO.OCCN(CCO)CCO.[Ti]
not listed: [1] | [14] | [15] | [16] | [17] | [18] | [19]
inactive: all other assays above

O=S1OC[C@@H]2[C@H](CO1)[C@]1(Cl)C(Cl)=C(Cl)[C@@]2(Cl)C1(Cl)Cl (some centres not stated)
not listed: [1] | [16] | [17] | [18] | [19]
inactive: all other assays above

C[C@@H]1CC[C@H]2[C@@H](C)C(=O)O[C@@H]3O[C@@]4(C)CC[C@@H]1[C@]32OO4
not listed: [2] | [6] | [13] | [18]
inactive: all other assays above

CNP(=O)(OC)Oc1ccc(C(C)(C)C)cc1Cl (configuration not stated)
not listed: [13] | [18] | [19]
inactive: all other assays above

NC(=O)CI
not listed: [2] | [14] | [17] | [18] | [19]
inactive: all other assays above

BrCC(Br)C1CCC(Br)C(Br)C1 (configuration not stated)
not listed: [3] | [17] | [18] | [19]
inactive: all other assays above

COc1nn(CSP(=S)(OC)OC)c(=O)s1
not listed: [17] | [18] | [19]
inactive: all other assays above

CCCC(Cn1cncn1)c1ccc(Cl)cc1Cl (configuration not stated)
active: [19] 49 µM
not listed: [14] | [16] | [17] | [18]
inactive: all other assays above
